In PubChem BioAssay (EPA / NIEHS):
Where “and” joins values, the source holds several entries; their conditions need not be identical. Equal values may be shown once. Records with an inconclusive call do not appear. Where a structure was tested more than once in an assay, its records may differ in their call. Calls of active or inactive are those of the source. Rule for the calls, unless noted: active = hit-call score of the fitted dose curve at least 0.9, where 1 is the maximum; inactive = score below 0.9.

How the values were obtained:
[1] = CCTE_Shafer_MEA_dev_spike_duration_mean: CCTE's Neural Network Formation Assay for Mean Spike Duration, Shafer Lab (AID 2284051);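 note: mean network spike duration pooled as area under curve over DIV 5 to 12 recordings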;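 for AC50: potency for a decrease in mean network spike duration versus DMSO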
In short: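 Spontaneous activity was recorded on days 5, 7, 9 and 12 from rat cortical cultures grown on microelectrode arrays and dosed continuously from day 0, with media and compound renewed after the DIV 5 and 9 recordings. Network-spike duration was collapsed by area under the curve.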

[2] = CCTE_Shafer_MEA_dev_network_spike_duration_std: CCTE's Neural Network Formation Assay for Standard Deviation of Network Spike Duration, Shafer Lab (AID 2284052);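 note: hits are decreases in network spike duration SD versus DMSO vehicle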
In short: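 Network spike duration variability was collapsed across recordings on days 5, 7, 9 and 12 by trapezoidal area-under-curve and fitted downward against DMSO. Cultures were rat cortical neurons on PEI-coated MEA plates, dosed continuously from plating, refed with compound DIV 5/9.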

[3] = CCTE_Shafer_MEA_dev_per_network_spike_spike_number_mean: CCTE's Neural Network Formation Assay for Mean Number of Spikes in a Network Spike, Shafer Lab (AID 2284053);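 for AC50: fitted as decrease in spikes per network spike relative to DMSO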
In short: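 Mean spike count within each network spike, taken in a 0.05 s window at its peak, was recorded on days 5, 7, 9 and 12 and integrated as trapezoidal area under the curve. Rat cortical cultures on MEA plates received continuous compound from day 0, refreshed at medium changes on DIV 5 and 9.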

[4] = CCTE_Shafer_MEA_dev_per_network_spike_spike_percent: CCTE's Neural Network Formation Assay for Percent of Spikes in a Network Spike, Shafer Lab (AID 2284054)
In short: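 Read-out: percent of spikes falling in a 0.05 s window at network-spike peak, from spontaneous MEA recordings on days 5, 7, 9 and 12; trapezoidal AUC; loss of signal versus DMSO. Rat cortical cultures, compound present throughout.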

[5] = CCTE_Shafer_MEA_dev_LDH: CCTE's Lactate Dehydrogenase Assay for Cytotoxicity in the Neural Network Formation Assay, Shafer Lab (AID 2284068; active = hit-call score of the fitted dose curve at least 0.9, where 1 is the maximum;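 note: exposure for twelve days from plating with re-dosing on DIV 5 and 9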)
In short: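 Primary rat cortical neurons were cultured on PEI-coated MEA plates and exposed from plating through day 12, with compound renewed at medium changes on DIV 5 and 9. LDH activity was read spectrophotometrically; loss of signal versus DMSO indicates reduced viability.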

[6] = CCTE_Shafer_MEA_dev_AB: CCTE's Alamar Blue Assay for Cytotoxicity in the Neural Network Formation Assay, Shafer Lab (AID 2284083; active = hit-call score of the fitted dose curve at least 0.9, where 1 is the maximum;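 note: resazurin reduction fluorescence as viability of cultured neurons; twelve days of exposure from plating with re-dosing on DIV 5 and 9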)
In short: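 Resazurin fluorescence, relative to DMSO, gauges viability after twelve days of exposure that began at plating of rat cortical neurons (1.5 x 10^5 cells/well, 48-well MEA); treatment renewed with full medium exchange on DIV 5 and 9.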

[7] = CCTE_Shafer_MEA_acute_AB: CCTE's Alamar Blue Assay for Cytotoxicity in the Neural Acute Assay, Shafer Lab (AID 2284069; active = hit-call score of the fitted dose curve at least 0.9, where 1 is the maximum;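 note: active compounds lower the viability signal compared with DMSO wells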)
In short: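 Resazurin reduction (CellTiter Blue, 1:6 in fresh medium) read at ex 544/em 590 nm marks viability loss relative to DMSO. Cells: primary rat cortical neuron networks on microelectrode arrays, treated after baseline recording at 13 or 15 days in vitro.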

[8] = UKN5_HCS_SBAD2_cell_viability: Viability Assessment in the University of Konstanz (UKN) Leist Lab Neurite Outgrowth Assay in human iPSC-derived immature Dorsal Root Ganglia Neurons (UKN5) (AID 2284056)
In short: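 iPSC-derived immature peripheral neurons (SBAD2) seeded on Matrigel with CHIR99021, SU5402 and DAPT, dosed 1 h later for 24 h. Viability from Hoechst H-33342 and calcein-AM live staining, high-content imaging; bidirectional fit versus DMSO.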

[9] = UKN5_HCS_SBAD2_neurite_outgrowth: University of Konstanz (UKN) Leist Lab Neurite Outgrowth Assay in human iPSC-derived immature Dorsal Root Ganglia Neurons (UKN5) (AID 2284070); conditions: actives raise or lower the signal
In short: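 Thaw, seed on Matrigel (100.000 cells/cm2), dose 1 h later; at 23 h live-stain with H-33342 and calcein-AM for 60 min; image at 24 h. Neurite area fitted bidirectionally vs DMSO.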

[10] = system: DIO3 (gene 1735); assay: CCTE_GLTED_hDIO3: CCTE's human Deiodinase 3 (DIO3) Inhibition Assay, Great Lakes Toxicology and Ecology Division (GLTED) Lab (AID 2284055; active = hit-call score of the fitted dose curve at least 0.9, where 1 is the maximum;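 note: potency is for inhibition seen as loss of released iodide signal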)
In short: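 Human type 3 deiodinase, expressed via adenovirus system, was exposed to test chemicals for 3 hours in a cell-free format. Released iodide was then determined spectrophotometrically by Sandell-Kolthoff; plates ran in triplicate.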

Measured: AC50

Cn1cc[nH]c1=S
inactive: [1] | [2] | [3] | [4] | [6]
active: [5] 46.6 nM

FC(F)(F)C(F)(F)C(F)(F)C(F)(F)C(F)(F)C(F)(F)I
inactive: [1] | [2] | [3] | [4]

FC(F)(F)COC(OCC(F)(F)F)OCC(F)(F)F
inactive: [1] | [2] | [3] | [4] | [5]

CCc1ccc(O)c(C(C)(C)C)c1
inactive: [7]

COCc1nnc(-c2ccc[n+]([O-])c2)n1-c1c(Cl)c(Cl)cc2[nH]c(=O)c(=O)[nH]c12
inactive: [7]

NC(=O)N1c2ccccc2C=Cc2ccccc21
inactive: [1] | [2] | [3] | [4] | [8] | [5] | [9]

Cc1ncc([C@@H](CCCCCCc2ccc3c(n2)NCCC3)CC(=O)O)cn1
inactive: [7]

O=C(Cl)C(F)(F)C(F)(F)C(F)(F)C(=O)Cl
inactive: [1] | [2] | [3] | [4] | [6]

Cn1c(=O)c2[nH]cnc2n(C)c1=O
inactive: [7]

CCOc1ccc2[nH]cc(C(=O)NCc3ccccc3)c(=O)c2n1
inactive: [1] | [2] | [3] | [4] | [6]

OCCC(F)(F)C(F)(F)C(F)(F)C(F)(F)F
inactive: [1] | [2] | [3] | [4]

CCCCCCCCCCCCCCCCOS(=O)(=O)O
active: [10] 6.12 µM

NCC(F)(F)C(F)(F)C(F)(F)C(F)(F)F
inactive: [1] | [2] | [3] | [4] | [6]

CC[C@H](C)C(=O)O[C@H]1C[C@H](O)C=C2C=C[C@H](C)[C@H](CC[C@@H](O)C[C@@H](O)CC(=O)O)[C@H]21
active: [1] 37 nM | [4] 1880 nM | [6] 2.43 µM
inactive: [2] | [3] | [7]

C[C@]12C=CC(=O)C=C1CC[C@H]1[C@@H]3C[C@@H](O)[C@](O)(C(=O)CO)[C@@]3(C)C[C@H](O)[C@@]12F
active: [4] 570 nM
inactive: [1] | [2] | [3] | [5] | [6]

C=CCc1cc(S(=O)(=O)c2ccc(O)c(CC=C)c2)ccc1O
inactive: [7]
active: [10] 62.5 µM

CCCc1ccccc1
inactive: [7]

c1ccc(C(O[C@@H]2CCCN(CCc3ccc4c(c3)OCO4)C2)c2ccccc2)cc1
inactive: [7]

COc1cc2c(c(OC)c1OC)-c1ccc(OC)c(=O)cc1[C@@H](NC(C)=O)CC2
active: [1] 24.8 nM | [2] 3.22 nM | [3] 12.7 nM | [4] 3 nM | [5] 16.7 nM | [6] 0.0232 µM
inactive: [7]

NNC(=O)c1ccncc1
inactive: [1] | [2] | [3] | [4] | [6]

O=S(=O)(O)c1ccc(N=Nc2c(O)ccc3cc(S(=O)(=O)O)ccc23)cc1
inactive: [7]

c1ccc2c(c1)-c1cccc3c1c-2cc1ccccc13
inactive: [2] | [3] | [4] | [5] | [6]
active: [1] 4480 nM

COc1cc(C(C)C)c2c(c1)S(=O)(=O)N(COc1cc(=O)n3cccc(OCCN4CCCCC4)c3n1)C2=O
active: [10] 4.67 µM
inactive: [7]

CCCC(CCC)C(=O)O
active: [3] 576000 nM | [4] 488000 nM | [8] 5000 µM | [9] 5000 µM
inactive: [1] | [2] | [5] | [6]

CCCCCCCC/C=C\CCCCCCCC(=O)OC[C@@H](O)[C@H]1OC[C@H](O)[C@H]1O
inactive: [7]

OC(CCl)CCl
inactive: [7]

OC(O)(C(F)C(O)(O)C(F)(F)F)C(F)(F)F
inactive: [1] | [2] | [3] | [4] | [5] | [6]

Nc1ccn([C@@H]2O[C@H](CO)[C@@H](O)[C@@H]2O)c(=O)n1
active: [1] 145 nM and 889 nM | [2] 65.6 nM and 636 nM | [3] 118 nM and 206 nM | [4] 179 nM and 84 nM | [5] 20.4 µM and 2.69 µM | [9] 1.2 µM | [6] 18.5 µM and 1.67 µM
inactive: [8]

c1ccc2cc3ccccc3cc2c1
inactive: [1] | [2] | [3] | [4] | [5]
active: [4] 218 nM

CCN(CC)C(=S)SSC(=S)N(CC)CC
active: [1] 106 nM and 47.6 nM | [2] 100 nM and 40.6 nM | [3] 102 nM and 55.3 nM | [4] 161 nM and 86.3 nM | [5] 120 nM and 58 nM | [6] 146 nM and 58.6 nM

OC(Cn1cncn1)(Cn1cncn1)c1ccc(F)cc1F
inactive: [1] | [2] | [3] | [4] | [5] | [6]
